Measured values as given in paper PMC10668032, “Altered binding affinity of SIX1-Q177R correlates with enhanced WNT5A and WNT pathway effector expression in Wilms tumor”.
In all, about 33,000 sequences were measured (“e-score”: median about -0.053, highest 2% from about 0.38 on). Shown is part of a subset that was picked to be rich in the highest values.

target: T1, SIX1 homeodomain (reference allele) (human, UniProt Q15475 108-198); assay: universal protein binding microarray; Universal all-10-mer PBM (8x60K, AMADID 030236), 300 nM GST-tagged protein, Alexa Fluor 488 anti-GST; buffer, salt, pH and temperature not stated (as in Berger); high values mean tight binding; conditions: protein: ivt; tags: N-terminal GST; dsDNA, one strand shown
T1 sequence: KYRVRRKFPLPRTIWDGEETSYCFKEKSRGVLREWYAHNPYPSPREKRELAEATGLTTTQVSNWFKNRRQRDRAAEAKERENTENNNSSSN
Summary of the method: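 GST-tagged homeodomains were made by in vitro transcription/translation and quantified by anti-GST western blot against a recombinant GST standard curve. They were applied in duplicate at 300 nM final concentration to universal 'all 10-mer' protein binding microarrays (8×60K format). Binding was quantified as 8-mer E-scores with the Universal PBM Analysis Suite.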

Sequence	binding signal [E-score]
AATACGGT	0.231 ± 0.00828
AACCCGAT	0.25 ± 0.0182
ATCGTCAT	0.22 ± 0.00839
AGATACTG	0.34203 ± 0.000156
GGTATCAA	0.486 ± 0.00747
CGGATTTA	0.196 ± 0.05
CCCGCGGA	0.205 ± 0.00383
CGATCTGC	0.209 ± 0.00856
GATCATCA	0.34 ± 0.00658
GTGTCATA	0.369 ± 0.0321
ATCTTCGA	0.193 ± 0.0484
CATAACAC	0.161 ± 0.0101
AGTTATCG	0.19 ± 0.0243
GATACGCA	0.4207 ± 0.00257
AATGTATC	0.363 ± 0.0137
CATTGATC	0.265 ± 0.000601
ATCTGTCA	0.208 ± 0.00539
CAGACACC	0.291 ± 0.0577
ATCCGGTG	0.405 ± 0.026
GTATTGCA	0.169 ± 0.0405
ATGAGCTC	0.166 ± 0.0357
ACACGATC	0.266 ± 0.019
AATACGGC	0.252 ± 0.0178
CTGATCCC	0.416 ± 0.02
GTGATACA	0.444 ± 0.0156
AATATTCC	0.251 ± 0.0499

Sequence	binding signal [E-score]
GGATATAC	0.406 ± 0.0168
TATGCGAA	0.164 ± 0.0286
GACGGATA	0.35 ± 0.0364
ACGATACA	0.3689 ± 0.00151
ACCATATC	0.418 ± 0.00875
CAGGATCA	0.386 ± 0.00253
ATACTTGA	0.222 ± 0.103
ACGATAGG	0.269 ± 0.00971
ATCGTGCC	0.192 ± 0.00267
ACCTGATA	0.401 ± 0.0362
CCGTCTCG	0.232 ± 0.00359
AGAATATC	0.283 ± 0.121
CCGGCTCA	0.256 ± 0.0189
ACACCTAC	0.191 ± 0.0849
ATCAATCG	0.266 ± 0.0101
AACCTATA	0.205 ± 0.0654
AAATGATC	0.321 ± 0.107
CGGGGATA	0.413 ± 0.0228
AATGGTGT	0.287 ± 0.00727
CGGATCAA	0.417 ± 0.0173
GATCTTGA	0.269 ± 0.0237
GAGTTATC	0.248 ± 0.0177
ATAAGTAT	0.235 ± 0.0716
ATACGGAC	0.193 ± 0.00348
AGCTATCG	0.284 ± 0.0882
CATATCTC	0.342 ± 0.0177

Sequence	binding signal [E-score]
ACACGGAT	0.4012 ± 0.00112
CATACCCC	0.258 ± 0.054
GGGTGTAA	0.334 ± 0.00878
GAAGATAA	0.154 ± 0.0705
CTATATAG	0.182 ± 0.0165
CATATCAG	0.436 ± 0.0183
AATATCGA	0.241 ± 0.0403
GATAGATA	0.364 ± 0.0331
ATCAATCA	0.221 ± 0.00233
AGATCCAA	0.204 ± 0.00278
AAGTATCA	0.461 ± 0.0304
ATCCACGA	0.154 ± 0.0369
GATAGGGC	0.285 ± 0.0546
TCTACCCA	0.221 ± 0.0189
ATCACTGA	0.243 ± 0.0373
ATGATCTC	0.327 ± 0.0416
ATATATGA	0.233 ± 0.0893
ACTCGATA	0.303
ACGTGATC	0.302 ± 0.0538
GAGACGGA	0.272 ± 0.0111
GGATCGCC	0.342 ± 0.0494
AGGATCCA	0.346 ± 0.0238
ATCTCAAT	0.183 ± 0.0808
TATCCACA	0.326 ± 0.0288
AGATCTGC	0.204 ± 0.0418
AGCATATC	0.408 ± 0.0304

Sequence	binding signal [E-score]
TACGATAA	0.175 ± 0.0264
CGGATAAA	0.275 ± 0.0785
CTATCGAG	0.157 ± 0.0365
TATCGCAA	0.33 ± 0.0108
GATATTCC	0.376 ± 0.0303
GATATTTA	0.157 ± 0.127
ATCACCTG	0.33 ± 0.0102
CATATCCC	0.352 ± 0.0303
ACATGATC	0.279 ± 0.0144
ACGATTAA	0.152 ± 0.0367
CTCCGATA	0.314 ± 0.00415
GATCAATA	0.291 ± 0.0232
ATTGATGC	0.182 ± 0.0328
AGATACAC	0.3801 ± 0.00099
ATACGGCC	0.344 ± 0.0108
GATCCCAA	0.275 ± 0.0231
AGTCGGAT	0.296 ± 0.0281
GAATGATA	0.412 ± 0.066
ACCGGAGA	0.201 ± 0.00786
ATACATGA	0.231 ± 0.0327
ACGGGATA	0.376 ± 0.00774
CAGATCAC	0.3666 ± 0.00216
CAGTTATC	0.176 ± 0.0291
ATACGCCC	0.275 ± 0.0117
CGATCTTA	0.197 ± 0.0344
ATCTGATG	0.156 ± 0.0564

Sequence	binding signal [E-score]
CGGCGATA	0.3475 ± 0.00182
ATATATCC	0.438 ± 0.0246
ATCAGCCA	0.237 ± 0.00617
ACGACACG	0.156 ± 0.0251
AGTTGATC	0.23 ± 0.0154
GCTTAATA	0.169 ± 0.0471
ATACCATG	0.362 ± 0.0283
CGATCTGA	0.30169 ± 0.000148
AATTGATA	0.344 ± 0.0859
AAGCGTAT	0.231 ± 0.0511
GATACGGC	0.4543 ± 0.00163
ATACGGTA	0.405 ± 0.0105
ATTATCTC	0.203 ± 0.126
ATCATTAG	0.281 ± 0.0368
CGATCGGA	0.24 ± 0.0149
ATACGCTC	0.245 ± 0.0572
CCGACAGA	0.195 ± 0.026
TCCTATCA	0.307 ± 0.0417
AAATACCC	0.2 ± 0.00818
ATCCTGAC	0.228 ± 0.00948
ATCCGTAG	0.225 ± 0.00492
ACCCGGCT	0.22 ± 0.0443
ATCCATTC	0.287 ± 0.0196
GTGTATTA	0.271 ± 0.032
GGTGTCTA	0.35 ± 0.0308
GGATCTCA	0.298 ± 0.0172

Sequence	binding signal [E-score]
TAGATCTA	0.175 ± 0.0374
ATACGTGC	0.358 ± 0.0375
ATCGTTTG	0.196 ± 0.0542
CCCGGATC	0.45 ± 0.0283
ATCATATC	0.425 ± 0.033
GACACTGA	0.161 ± 0.0506
GGATCATA	0.433 ± 0.0211
ATCATCAC	0.228 ± 0.00571
ATATATCA	0.4 ± 0.0452
GCTATCGA	0.253 ± 0.0112
CACTATCC	0.295 ± 0.013
GGTATCAC	0.497
ATAGAGGA	0.153 ± 0.03
GGATCCAA	0.41 ± 0.0258
ACCATAGA	0.197 ± 0.0646
CTGAGATC	0.253 ± 0.0174
ATCGCACG	0.2071 ± 0.000375
CCGGCATC	0.201 ± 0.0414
AGATCGCG	0.22 ± 0.0358
CATGTATA	0.223 ± 0.0131
AAGATCAC	0.239 ± 0.0239
CTTGATCA	0.218 ± 0.037
ATCCCAAC	0.189 ± 0.0265
ATATCTGG	0.298 ± 0.0486
ATCACGCC	0.26 ± 0.00476
ATGGTGTC	0.435 ± 0.0115

Sequence	binding signal [E-score]
AATACTAT	0.278 ± 0.0809
CAGGTATA	0.276 ± 0.0442
AGATATTG	0.311 ± 0.0669
AGGGATTA	0.305 ± 0.032
ATATCCCC	0.457 ± 0.00651
AAGGATCC	0.35 ± 0.0205
ATCTCGGC	0.164 ± 0.0197
TAATACCA	0.37 ± 0.0315
CACGGATC	0.405 ± 0.0341
GTGATCTA	0.2979 ± 0.000552
TATAACAA	0.2242 ± 0.00053
ATACATCG	0.238 ± 0.0407
AGATCACC	0.317 ± 0.00333
GGATACCC	0.484 ± 0.00911
GGCGGATA	0.403 ± 0.0134
CGGTATTC	0.319 ± 0.00856
AATATGCC	0.16 ± 0.0322
ATCCCTCA	0.312 ± 0.0176
AGGTGATC	0.359 ± 0.0112
CGATAGGC	0.175 ± 0.0335
ATCCCGAT	0.378 ± 0.0289
